The list is not random: actives were taken first. Their share in the collection is about 9.4%.
FLuc modulator = qHTS profiling assay for firefly luciferase inhibitor/activator using purifed enzyme and Km concentrations of substrates (counterscreen for miR-21 project); Luciferin 4-monooxygenase (Photinus pyralis), P08659; purified FLuc, Km substrates, luminescence inhibition; Potency, µM (series often up to 57.5 µM), most hits filed as inhibitors; 6.9% of 360,000 active; further: nearly all actives have a fitted effect of over 55% in size
Target sequence (P08659 whole entry, looked up): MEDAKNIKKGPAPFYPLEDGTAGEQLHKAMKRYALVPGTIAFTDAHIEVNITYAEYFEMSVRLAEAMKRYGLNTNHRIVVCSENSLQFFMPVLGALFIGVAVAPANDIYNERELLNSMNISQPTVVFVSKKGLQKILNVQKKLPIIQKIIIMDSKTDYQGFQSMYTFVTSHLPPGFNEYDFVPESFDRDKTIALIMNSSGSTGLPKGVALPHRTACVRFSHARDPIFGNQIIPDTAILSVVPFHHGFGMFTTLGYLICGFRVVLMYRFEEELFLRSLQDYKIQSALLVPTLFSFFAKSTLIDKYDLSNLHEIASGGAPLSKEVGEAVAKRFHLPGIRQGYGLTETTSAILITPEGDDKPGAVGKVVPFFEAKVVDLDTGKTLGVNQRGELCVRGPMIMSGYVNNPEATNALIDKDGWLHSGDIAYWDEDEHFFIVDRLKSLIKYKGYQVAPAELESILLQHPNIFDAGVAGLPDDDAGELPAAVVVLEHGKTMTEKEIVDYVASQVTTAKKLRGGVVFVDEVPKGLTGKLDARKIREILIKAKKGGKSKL
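Purified P. pyralis luciferase (10nM final) with 10uM D-luciferin and 10uM ATP (Km levels) in 50mM Tris acetate pH 7.5, 10mM Mg acetate, 0.01% Tween-20, 0.05% BSA; qHTS 6-point titration, ~60 µM downward; luminescence read.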
ELG1 repair inh = qHTS screen for small molecules that inhibit ELG1-dependent DNA repair in human embryonic kidney (HEK293T) cells expressing luciferase-tagged ELG1 | 2.3% of 330,000 active | Potency, µM (top dose mostly 46.1 µM), most hits filed as inhibitors | HEK293T ELG1-luciferase reporter, luminescence, 16 h; DNA damage induced by 5-fluorouridine; further: nearly all actives have a fitted effect of over 55% in size
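Cells (2,000 per well) received 5-fluorouridine plus test compound or DMSO and were incubated 16 hr at 37 °C, 5% CO2. Luciferase activity was read by luminescence 30 min after ONE-Glo addition; signal suppression marked inhibition of damage-induced ELG1 function.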
NPC1 prom act = qHTS Assay for NPC1 Promoter Activators; AID 485313, 2010; 2.4% of 320,000 active; Huh7 NPC1 promoter luciferase reporter, 24 h; Potency, µM (top dose mostly 9.22 µM), most hits filed as activators; further: nearly all actives have a fitted effect of over 60% in size
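Huh7 reporter cells (NPC1 promoter driving luciferase) are dosed with compound for 24 h at 37 °C, 5% CO2; luciferase detection reagent is then added and luminescence measured after 10 min at ambient temperature.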
SMN2 splice up = qHTS Assay for Enhancers of SMN2 Splice Variant Expression; Potency, µM (doses to about 46.1 µM), usual class: activators; 2.8% of 210,000 active; HEK293 SMN2-luciferase splicing reporter, luminescence, 30-36 h; AID 1458, 2008; further: nearly all actives have a fitted effect of over 55% in size
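qHTS luciferase splicing reporter: luminescence rises when SMN2 exon 7 is included in transfected HEK293 cells. Compound exposure lasted 30-36 h at 37C, with 4.5 mM final sodium butyrate as control, followed by a ONE-Glo read.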
ELG1 genotoxic = qHTS screen for small molecules that induce genotoxicity in human embryonic kidney (HEK293T) cells expressing luciferase-tagged ELG1; 1.3% of 330,000 active; HEK293T ELG1-luciferase reporter, luminescence, 16 h; Potency, µM (series often up to 46 µM), most hits filed as activators; AID 504466, 2011; further: nearly all actives have a fitted effect of over 60% in size
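Step 1: seed 2,000 HEK293T ELG1-luciferase cells per well. Step 2: add compound or DMSO, incubate 16 hr at 37 °C. Step 3: ONE-Glo, 30 min at room temperature, read luminescence.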
Rab9 promoter act = qHTS Assay for Rab9 Promoter Activators | Huh7 Rab9 promoter-luciferase reporter, luminescence, 24 h | Potency, µM (doses to about 9.22 µM), most hits filed as activators | 2.8% of 320,000 active | AID 485297, 2010; further: nearly all actives have a fitted effect of over 60% in size
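Huh7 reporter line, Rab9 promoter upstream of luciferase. Compound exposure 24 h at 37 °C in reduced-serum medium with 10% FBS. Read-out: luminescence.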
Hits are given with their value; 0 = inactive; ? = inconclusive; - = no result given; [ ] = remark or other dose. The call rests on the fitted dose curve; in most records, active means well fitted curve in the direction sought with a large enough effect; inconclusive means small, poorly fitted or top-dose-only effect, or another doubt; inactive means no such curve, though single readings can be large; an effect the other way counts as inactive or inconclusive.

SMILES | FLuc modulator | ELG1 repair inh | NPC1 prom act | SMN2 splice up | ELG1 genotoxic | Rab9 promoter act
COc1cc(C2SCCCCCCCCCCSC(c3ccc(O)c(OC)c3)SCCCCCCCCCCS2)ccc1O (configuration not stated) | - | - | - | 0[9.22 µM] | - | -
Cc1ccc(N/C=C/C(=O)c2cccs2)cc1C | 0.19µM | ? | 0 | 2.2µM | ? | 3.5µM
O=C(NCc1ccc(F)cc1)c1c(O)nc2ccccn2c1=O | 0 | - | - | 0 | - | -
Clc1ccc2nc(-c3ccccc3)cn2c1 | 0.48µM | ? | 0.4µM | - | 0.92µM | 0.4µM
O=C(NCCc1ccc(Cl)cc1)c1cccc(NC2=NC3CS(=O)(=O)CC3S2)c1 (configuration not stated) | 17µM | 0 | 0 | - | 0 | 0
Cc1nn2c(N)c(-c3ccccc3)cnc2c1-c1ccccc1 | 0.95µM | ? | 2.2µM | - | ? | 1.6µM
Cc1cccc(-c2nnn3c2nc(NCc2ccccc2)c2ccccc23)c1 | 0 | - | - | 0 | - | -
Nc1sc(-c2ccccc2)c(Cc2ccccc2)c1C(=O)O | 16.9µM | 0 | 0 | 0 | 0 | 0
CCC(Sc1nnc2c3ccccc3n(CC)c2n1)C(=O)Nc1ccc(NC(C)=O)cc1 (configuration not stated) | 0 | - | - | 0 | - | -
CN(C)c1cccc(C(=O)Nc2ccc(-c3nc4ccccc4s3)cc2)c1 | 5.36µM | - | - | - | - | -
Cc1ccc(-c2nnc(Nc3ccc(Br)cc3)c3ccccc23)cc1S(=O)(=O)NCC1CCCO1 (configuration not stated) | ? | - | - | 0 | - | -
CCN(CC)CC#CCOC(=O)[C@@](O)(c1ccccc1)C1CCCCC1 | - | - | - | 0 | - | -
CC1Sc2ccc(C(=O)OCc3ccccc3Cl)cc2NC1=O (configuration not stated) | 2.1µM | ? | 2.2µM | - | ? | 1µM
COc1ccc(CNC(=O)c2cc3c(-c4ccccc4F)nn(C)c3s2)cc1 | 0 | - | - | 0 | - | -
C[C@H](CO)N1C[C@H](C)[C@@H](CN(C)Cc2ccc(-c3ccccc3)cc2)Oc2c(NC(=O)Nc3ccc4c(c3)OCO4)cccc2C1=O | - | 23.1µM | - | - | 0 | -
CCN(CC)c1ccc(C(=O)n2cnc3ccccc32)cc1 | 5.36µM | ? | ? | 0 | 0 | ?
Cc1ccc(CNC(=O)c2ccc(N3CCCC3)c(NC(=O)Nc3ccc(F)c(Cl)c3)c2)cc1 | 0 | - | - | - | - | -
N#Cc1ccccc1NC(=O)COc1ccccc1C(=O)Nc1ccccc1 | - | 21µM | - | - | 0 | -
Cc1cc([N+](=O)[O-])ccc1NC(=O)c1cncc(Br)c1 | 0 | ? | 0 | 0 | 0 | 0
N#Cc1ccc(OC(=O)c2cc(-c3ccc4c(c3)OCCO4)on2)cc1 | 21µM | - | - | - | - | -
Cc1ccc(CNC(=O)C2CCCN(c3nc4ccccc4n4cccc34)C2)cc1 (configuration not stated) | 0 | - | - | - | - | -
Cc1ccc(OCC(=O)Nc2sc3c(c2C#N)CCC3)cc1 | 4.8µM | ? | ? | 0 | ? | ?
CN1CCc2c(sc3c2C(=O)NC(c2cccc(OC(=O)c4cccs4)c2)N3)C1 (configuration not stated) | 17µM | ? | 0 | ? | 0 | 0
COc1cc(/C=N/NC(=O)CCC(=O)Nc2ccc(C)cc2)ccc1O | 0 | 0 | 0 | 0 | 0 | 0
CC(C)CN(C(=O)C1CSC2(C)CCC(=O)N12)c1c(N)n(Cc2ccccc2)c(=O)[nH]c1=O (configuration not stated) | 0 | 0 | 0 | - | 0 | 0
SMILES | FLuc modulator | ELG1 repair inh | NPC1 prom act | SMN2 splice up | ELG1 genotoxic | Rab9 promoter act
O=C1c2ccccc2C(=O)N1c1ccc(Cl)cc1 | ? | ? | 0 | 0 | 0 | 0
CCOC(=O)c1ccc(NC(=O)c2cc3ccccc3o2)cc1 | 9.53µM | 0 | ? | 0 | 0 | ?
Cc1ccc(Nc2c(-c3ccc(N4CCOCC4)cc3)nc3ncccn23)c(C)c1 | 19µM | 11.6µM | 0 | 0 | 0 | 0
O=C(c1ccccc1)c1ccc2cc(O)ccc2c1 | 15µM | ? | ? | - | ? | ?
Cc1cccc(NC(=O)c2ccc3c(c2)OCCO3)c1C | 15µM | ? | 0 | - | ? | 3.2µM
CC(=O)NCc1ccc2[nH]c(C)cc2c1 | 0 | 0 | 0 | 0 | 0 | 0
O=C(/C=C/c1ccc(Cl)cc1Cl)Nc1ccncc1 | 3.4µM | ? | 0 | 0 | ? | 0
